Assay [1] is described as follows: hit retest on RPL19A-GFP reporter strain – cell-based, S. cerevisiae, flow cytometry, cherry picks, mother/daughter gates, confirmation (AID 2270;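 active = GFP response below 50% of the DMSO control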). The following applies: 3 h, at 10 µM, stronger effect = lower value, 100 = same GFP as DMSO wells. Background: A flow cytometer gives signals particle by particle.
A short description of assay [2]: yeast TOR pathway reporter LAP4-GFP change – cell-based, cherry picks, flow cytometry, mother/daughter gates, confirmation (AID 2271;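 active = GFP response above 150% of the DMSO control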;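 note: ratio of sample to DMSO plate mean so 100% equals DMSO level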). The conditions noted are these: S. cerevisiae LAP4-GFP strain, 3 h, at 10 µM, stronger effect = higher value, 100 means same as DMSO control.
Assay [3] in a line: TOR pathway reporter MEP2-GFP, retest of hits – S. cerevisiae, flow cytometry GFP, cherry picks, confirmation (AID 2272;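 active = GFP response above 150% of the DMSO control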;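 note: ratio of well signal to plate DMSO mean so 100% equals DMSO level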). The conditions noted are these: S. cerevisiae MEP2-GFP strain, 3 h, at 10 µM, stronger effect = higher value.
The nature of assay [4]: yeast AGP1-GFP fluorescence change, single-dose – cell-based, flow cytometry, S. cerevisiae, cherry picks, confirmation (AID 2273).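 Note: median GFP channel fluorescence over the whole cell population gate.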 The following applies: S. cerevisiae AGP1-GFP strain, 3 h, at 10 µM.
The nature of assay [5]: TOR pathway CIT2 reporter hit retest – S. cerevisiae, GFP fusion, cherry picks, mother/daughter gates, confirmation (AID 2274). The following applies: S. cerevisiae CIT2-GFP strain, flow cytometry, 3 h, at 10 µM, stronger effect = higher value.
The nature of assay [6]: green-channel fluorescence artefact in S. cerevisiae – s288c strain, artefact control for yeast TOR pathway GFP screen, dose response (AID 2757;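 active = fluorescence span over the dose series, or activity score, above about 33, limit read from the data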;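 note: thousands of bead-calibrated equivalent soluble fluorophore molecules from median cell fluorescence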). The following applies: 520 nm autofluorescence, flow cytometry, 3 h, at 33 µM, stronger effect = higher value, zero means same as solvent-only cells.
[7] abbreviates: measured here: daughter cell gate.
Where [8] appears, read: measured here: mother cell gate.
Where [9] appears, read: measured here: mother cell gate response.
The mark [10] stands for this setting: measured here: daughter cell gate response.

The list shows a part of the results. Active and inactive are the calls of the source.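 Rule for the calls, unless noted: active = GFP response above 150% of the DMSO level; inconclusive = fewer than 70 events counted for a yeast strain; inactive = the rest.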

On to `CC(C)(C)C(=O)NC(=S)NNC(=O)c1ccc(-c2ccccc2)cc1`, for which the GFP response vs DMSO in assay [1] was 116% (inactive); in assay [1] (setting [7]), 84.5%; in assay [1] (setting [8]), 104%; in assay [3], 141% (inactive). For the same compound, the values for the GFP response relative to DMSO in assay [2] and in assay [2] (setting [9]) were 228% (active) and 209%, respectively. Besides, the GFP response, % of DMSO was 129% (inactive) in assay [4], 132% (inactive) in assay [5], 99.3% in assay [5] (setting [7]) and 113% in assay [5] (setting [8]).
Take `Nc1c(C(=O)c2cccs2)sc2nsc(SCCN3CCCCC3)c12`: the GFP response vs DMSO in assay [1] was 114% (inactive); in assay [1] (setting [7]), 110%; in assay [1] (setting [8]), 118%; in assay [3], 241% (active). In addition, the GFP response relative to DMSO in assay [2] is 142% (inactive); in assay [2] (setting [10]), 128%; in assay [2] (setting [9]) it was 158%. Further, the GFP response, % of DMSO in assay [4] is 107% (inactive); in assay [5] it was 160% (active); in assay [5] (setting [7]) it was 149%; in assay [5] (setting [8]), 173%. Also, the fluorescence change (kMESF span) in assay [6] is 17.9 (inactive).
As for `Cc1cc(C)nc(S/C=C/C(=O)c2ccccc2)n1`, the GFP response vs DMSO was 100% (inactive) in assay [1], 101% in assay [1] (setting [7]), 98% in assay [1] (setting [8]) and 121% (inactive) in assay [3]. Besides, the GFP response relative to DMSO in assay [2] is 169% (active); in assay [2] (setting [10]) it was 151%; in assay [2] (setting [9]) it was 191%. Moreover, the GFP response, % of DMSO in assay [4] was 107% (inactive); in assay [5] it was 92.2% (inactive); in assay [5] (setting [7]), 98.4%; in assay [5] (setting [8]) it was 83.8%. In addition, in assay [6], the fluorescence change (kMESF span) is 1.02 (inactive).
In the case of `COc1ccccc1OC(C)C(=O)Nc1ccccc1C(=O)NCC1CCCO1` (stereo unspecified), the GFP response vs DMSO is 97% (inactive) in assay [1], 95.2% in assay [1] (setting [7]), 97.2% in assay [1] (setting [8]) and 99.5% (inactive) in assay [3]. The results for the GFP response relative to DMSO in assay [2], in assay [2] (setting [10]) and in assay [2] (setting [9]) were 97.7% (inactive), 97.9% and 97.5%, respectively. Moreover, the GFP response, % of DMSO in assay [4] is 103% (inactive); in assay [5], 97.8% (inactive); in assay [5] (setting [7]), 98.3%; in assay [5] (setting [8]), 96.8%.
As to `Oc1ccc(Br)cc1/C=N/Nc1ccccn1`, the GFP response vs DMSO in assay [1] was 93.9% (inactive); in assay [1] (setting [7]), 92.3%; in assay [1] (setting [8]) it was 83.8%; in assay [3], 129% (inactive). For the same compound, the GFP response relative to DMSO is 263% (active) in assay [2], 222% in assay [2] (setting [10]) and 261% in assay [2] (setting [9]). The GFP response, % of DMSO in assay [4] is 91% (inactive); in assay [5] it was 112% (inactive); in assay [5] (setting [7]) it was 113%; in assay [5] (setting [8]), 98%. In addition, in assay [6], the fluorescence change (kMESF span) is 1.31 (inactive).
As for `Cc1cccn2c(=O)c3cc(C(=O)NCCc4ccccc4)c(=N)n(CCCn4ccnc4)c3nc12`, the GFP response vs DMSO in assay [1] is 95.8% (inactive); in assay [1] (setting [7]), 94.7%; in assay [1] (setting [8]) it was 95%; in assay [3], 103% (inactive). Also, the GFP response relative to DMSO in assay [2] is 96.5% (inactive); in assay [2] (setting [9]) it was 92.3%. The GFP response, % of DMSO in assay [4] was 98.6% (inactive); in assay [5], 100% (inactive); in assay [5] (setting [7]) it was 99.3%; in assay [5] (setting [8]), 97.1%.
On to `Oc1ccc(-c2csc(-c3ccccc3)n2)cc1O`, for which the GFP response vs DMSO in assay [1] is 97% (inactive); in assay [1] (setting [7]), 93.2%; in assay [1] (setting [8]) it was 96.5%; in assay [3] it was 101% (inactive). Also, the figures for the GFP response relative to DMSO in assay [2], in assay [2] (setting [10]) and in assay [2] (setting [9]) were 124% (inactive), 120% and 129%, respectively. Besides, the GFP response, % of DMSO in assay [4] was 96% (inactive); in assay [5], 93.4% (inactive); in assay [5] (setting [7]), 93.7%; in assay [5] (setting [8]), 90.8%.
`Cc1cc(O)ccc1NC(=O)c1ccccc1`: the GFP response vs DMSO in assay [1] was 98.4% (inactive); in assay [1] (setting [7]), 98.4%; in assay [1] (setting [8]), 95.6%; in assay [3], 102% (inactive). Besides, the GFP response relative to DMSO was 96.7% (inactive) in assay [2] and 92.8% in assay [2] (setting [10]). Further, the figures for the GFP response, % of DMSO in assay [4] and in assay [5] were 102% (inactive) and 98.3% (inactive), respectively.

The values above are taken from PubChem BioAssay.
